NPSR antag: qHTS Assay for Antagonists of the Neuropeptide S Receptor: cAMP Signal Transduction | Q6W5P4 | CHO-NPSR cells, cAMP TR-FRET, antagonist mode | 220,000 compounds, 1% hits | Potency, µM (doses to about 38.3 µM), inactives show at the highest dose activity change, negative = inhibition, usual class: inhibitors; note: potency is the fitted concentration of half-maximal effect; % is set by controls: 0 for no effect and ±100 for the full control effect; nearly all actives have a fitted effect of over 50% in size
PKM2 activator: qHTS Assay for Activators of Human Muscle isoform 2 Pyruvate Kinase; Pyruvate kinase PKM (Homo sapiens), P14618; purified PKM2, Kinase-Glo ATP luminescence, activation; response scale: 0% is enzyme alone, no compound; Potency, µM (doses to about 57.5 µM), for the others: top-dose activation, actives largely listed as activators; 260,000 compounds, 0.34% hits; AID 1631, 2009; note: potency is the fitted concentration of half-maximal effect; % is set by controls: 0 for no effect and ±100 for the full control effect; nearly all actives have a fitted effect of over 55% in size
Target sequence (P14618 whole entry, looked up, canonical isoform): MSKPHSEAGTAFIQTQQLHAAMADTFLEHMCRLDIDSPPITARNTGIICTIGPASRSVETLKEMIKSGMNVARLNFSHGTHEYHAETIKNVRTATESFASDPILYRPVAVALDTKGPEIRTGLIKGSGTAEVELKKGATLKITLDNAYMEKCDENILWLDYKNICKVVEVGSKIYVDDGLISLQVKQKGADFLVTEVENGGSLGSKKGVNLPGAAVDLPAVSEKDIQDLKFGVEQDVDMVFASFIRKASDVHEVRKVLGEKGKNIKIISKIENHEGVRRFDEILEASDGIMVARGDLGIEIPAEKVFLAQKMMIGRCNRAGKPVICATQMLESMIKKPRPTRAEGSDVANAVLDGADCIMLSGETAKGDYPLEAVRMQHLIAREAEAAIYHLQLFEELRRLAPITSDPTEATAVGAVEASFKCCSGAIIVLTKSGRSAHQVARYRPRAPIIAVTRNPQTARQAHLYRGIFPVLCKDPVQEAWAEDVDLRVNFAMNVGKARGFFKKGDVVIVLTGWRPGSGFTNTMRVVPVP
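hPK-M2, >95% pure; 0.1 mM ADP / 0.5 mM PEP final; imidazole pH7.2 buffer w/ 7 mM MgCl2, 50 mM KCl; 1 h RT; Kinase-Glo lum. Intermediate enzyme activity for dual inhibitor/activator qHTS.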
ClpP mod: qHTS Assay for Activators of ClpP. AID 651965, 2013. purified B. subtilis ClpP, FRET peptide cleavage, 20 min. Potency, µM (top dose mostly 57.5 µM), inactives show top-dose activity change, negative = active. 340,000 compounds, 1.9% hits; active = well fitted falling curve with a large enough effect; inconclusive = small, poorly fitted or top-dose-only effect; inactive = no such curve, though single readings can be large or run the other way; note: potency is the fitted concentration of half-maximal effect; the source files actives as falling curves though it sought activators and does not explain the sign; nearly all actives have a fitted effect of over 65% in size
Target sequence (P80244 whole entry, looked up): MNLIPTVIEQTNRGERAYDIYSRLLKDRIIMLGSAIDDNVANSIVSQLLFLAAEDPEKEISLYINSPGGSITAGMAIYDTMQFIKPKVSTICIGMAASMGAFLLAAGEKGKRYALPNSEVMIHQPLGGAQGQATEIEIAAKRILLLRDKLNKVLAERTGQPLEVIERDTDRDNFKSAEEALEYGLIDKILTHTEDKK
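Purified B. subtilis ClpP, 10 microg/mL final in Tris/HCl pH8 with KCl, BSA, glycerol and Tween-20, cleaved an Abz/nitrotyrosine-quenched decapeptide. Fluorescence (ex 320, em 430) was read at 0 and 20 min at room temperature. Delta was normalized to 5.8 microM ADEP and DMSO/no-enzyme controls.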
IL-2 act: qHTS of IL-2 Activators; IL-2 activation reporter assay, cell-based qHTS; stimulated with anti-CD3/CD4/CD28 beads; in transgenic mouse T cells; activation, % (series mostly up to about 46 µM); 360,000 compounds, 0.065% hits; in the data active = activation above about 50%; inconclusive = mostly about 30% to 49%; note: 0% is about no effect
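Readout is EGFP and DsRed signal by fluorescent plate cytometry after 18 h at 37 degrees C. Transgenic mouse T cells (750/well) received compound for 60 min before bead stimulation (anti-CD3, anti-CD4, anti-CD28); memory T cells served as non-tolerant control.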
Numbers without * were called inactive; ? = inconclusive; . = no result shown; [ ] = remark or other dose. Sampled rows, rich in hits. Any-hit rate of the full collection: about 2%. Unless noted, calls come from the whole dose curve; as a rule, active = well fitted curve in the direction sought with a large enough effect; inconclusive = small, poorly fitted or top-dose-only effect, or another doubt; inactive = no such curve, though single readings can be large; an effect the other way counts as inactive or inconclusive.

SMILES | NPSR antag | PKM2 activator | ClpP mod | IL-2 act
O=C(NCc1ccccc1)C(=O)NCC(c1ccco1)N1CCN(c2ccccc2F)CC1 (stereo not drawn) | -39.1% | 1.1% | 1.9% | -0.6
Oc1ccc(Cl)cc1C=Nc1ccc2c3c(cccc13)CC2 | -27.6% | 1.5% | 0.2% | -0.6
CC(=O)c1ccc(NC(=O)CN(C)S(=O)(=O)c2cc3c(cc2Cl)NC(=O)CO3)cc1 | . | . | 1.6% | .
Cc1ccc2c(c1)-c1c(cnc3cc(-c4ccc(Cl)cc4)nn13)CO2 | . | . | 17.8µM* | .
N#CC1=C(O)C(c2ccccc2)n2c1nc(=O)c1ccccc12 (stereo not drawn) | 6.0%[46.1 µM] | -17.7% | 17.8µM* | 0.2
COC(=O)C1=C(C(=O)OC)[C@@H]2N(C)c3ccccc3[C@@]23C[C@@H](CO)N(C(=O)NCCBr)C3=N1 | 8.5% | 5.6% | -0.9% | 0.1
Clc1ccc(-c2cn(-c3ccccc3)c3[n+]2CCS3)cc1 | 16.6% | -18.3% | . | -0.1
O=C(Cc1c(O)c2ccccc2[nH]c1=O)NCc1ccccc1F | -1.5%[46.1 µM] | 0.9% | 28.2µM* | 5.1
CCOC1=C2CN(S(=O)(=O)c3ccc(C)cc3)[C@H](c3ccccc3)C[C@H]2n2c(=O)n(-c3ccccc3)c(=O)n2C1 | . | . | -0.4% | 0.0
CN(c1cccc(F)c1)c1cc2c(c3c1ccn3C)C1CCC2C1 (stereo not drawn) | . | . | 8.91µM* | 0.2
Cc1ccc(C2N(c3ccccc3)C(=S)N3CCCN23)cc1 (stereo not drawn) | -5.9%[46.1 µM] | 3.3% | -3.2% | -1.1
COc1ccccc1NC(=O)c1ccc(-c2ccc(Br)cc2)o1 | -22.8%[46.1 µM] | 6.8% | 249.7% | 3.8
COc1ccc(NC(=O)CSC2=C(C#N)C(c3ccco3)C(C(=O)Nc3nc4ccccc4s3)=C(C)N2)cc1 (stereo not drawn) | . | . | 22.4µM* | 0.5
O=C(CSc1nc2ccccc2o1)c1ccccc1 | -18.4%[46.1 µM] | -14.7% | -2.0% | -5.1
CN1CCc2nc3sc(C(=O)NCc4ccccc4)c(N)c3cc2C1 | 12.6µM* | 3.8% | -10.1% | 1.0
O=C(CN1CCCC1)N1CCCc2c1c(=O)oc1ccc(OCc3ccccc3)cc21 | -2.8%[46.1 µM] | 12.0% | 31.6µM* | 1.6
COc1cc2c(cc1OC)CN(C(=O)c1ccc(S(=O)(=O)N(C)c3ccccc3)cc1)CC2 | -28.6% | 15.7% | . | -0.8
CO/N=C(\Cn1ncc(N2CCCC2)c(Cl)c1=O)c1ccc(Cl)cc1 | -23.7%[46.1 µM] | 14.1µM* | -0.8% | 0.4
CCn1c(O)c2ccc(C(=O)N=NC(=O)c3ccccc3)cc2c1O | . | 0.5% | -2.0% | 0.1
CCc1cccc(NS(=O)(=O)c2ccc3c(c2)NC(=O)CC(=O)N3)c1 | 14.5% | 9.2% | -1.2% | 0.4
CCN1C(=O)C(CC(=O)Nc2ccc(OC)cc2)N(Cc2ccc3c(c2)OCO3)C1=S (stereo not drawn) | 3.6% | 14.9% | -3.9% | -0.6
CN1CCN(C(=O)c2cc3c(ccc4ccccc43)oc2=O)CC1 | 1.0%[46.1 µM] | 11.2% | 12.6µM* | -3.0
CCc1ccc(NS(=O)(=O)c2ccc3[nH]cc(C(=O)N(C)Cc4ccco4)c(=O)c3c2)cc1 | -4.0%[46.1 µM] | -6.2% | -27.8% | 0.5
COC(=O)c1ccc(-c2ccco2)n1Cc1ccccc1Cl | -17.4%[46.1 µM] | 9.5% | 28.2µM* | -0.6
CCOC(=O)c1cc2c(=O)n3cccc(C)c3nc2n(CC2CCCO2)c1=NC(C)=O (stereo not drawn) | . | . | 1.26µM* | -0.3
SMILES | NPSR antag | PKM2 activator | ClpP mod | IL-2 act
COCc1nn2c(N)c(-c3ccccc3)cnc2c1-c1ccccc1 | . | 0.9% | . | -5.4
COc1ccc(-n2c(C)c([N+](=O)[O-])c3ccc(O)c(CN(C)C)c32)cc1 | -26.7%[46.1 µM] | 0.5% | 22.4µM* | -0.4
CCO[C@@H]1OC(C(=O)N2CCOCC2)=C[C@H](c2coc3ccccc3c2=O)[C@H]1CCCO | -6.0% | -0.4% | -1.7% | -0.2
O=C(CC(Nc1ccccc1Cl)C(=O)O)c1ccccc1 (stereo not drawn) | -7.8% | 12.7% | -0.8% | -4.9
N#Cc1ccc(-c2ccc(F)cc2)nc1Oc1ccc(Cl)c(Cl)c1 | 2.0%[46.1 µM] | 2.9% | 39.8µM* | -2.1
N#CC1(C#N)C(c2ccccc2)OC23CCCCCC2C1(C#N)C(=N)O3 (stereo not drawn) | -6.1%[46.1 µM] | 1.9% | 31.6µM* | -1.0
N/C(=N\OC(=O)CC(c1ccccc1)c1ccccc1)c1cccnc1 | -22.8% | 1.1% | 3.0% | 2.2
O=S(=O)(Nc1cccc(-c2cn3cccnc3n2)c1)c1ccccc1 | 10.4% | -19.7% | 36.4% | -0.8
O=C(CNC(=O)c1ccc(Br)o1)NNC(=O)c1ccc(Cl)cc1 | . | . | 22.4µM* | 0.5
COCc1cc(C)n(CC(=O)Nc2cccc(C(C)=O)c2)c(=O)c1C#N | . | . | 4.2% | .
COc1ccc(-c2ccc(OC)c([C@H]3[C@H]4C=CC[C@@H](C)[C@@H]4C(=O)N3Cc3ccccc3)c2)cc1OC | ? | 0.0% | ? | -0.1
CN=C1NC(C)(C)C2CCC(C)(CC2)S1 | . | . | . | -0.3
COc1cccc2c(Cl)c(CC=C(Cl)Cl)c(C)nc12 | 24.1% | -6.0% | 10µM* | 0.4
C=CCOc1c(CNc2ccc(C(=O)O)cc2)cccc1OCC | -12.3%[46.1 µM] | -2.0% | -12.3% | 1.3
O=C(CN1C(=O)/C(=C/c2ccccc2)SC1=S)Nc1cccnc1 | -6.5% | -19.5% | 0.5% | 0.1
Cn1c(C(=O)NCc2ccccc2F)cc2oc3ccccc3c21 | . | . | 4.5% | .
N=c1ccccn1CC(O)COc1ccccc1 (stereo not drawn) | -3.9%[46.1 µM] | -5.4% | ? | 1.6
COc1ccc2c(CN(C)c3ccccc3)cc(=O)oc2c1 | ? | -6.2% | 22.4µM* | 0.5
Cc1ccc(C)c(-n2c(-c3csc(C)c3)n[nH]c2=S)c1 | -20.1%[46.1 µM] | 4.5% | ? | -1.7
Nc1c(C(=O)NCc2ccccc2)c2nc3ccccc3nc2n1CCCN1CCOCC1 | -48.0% | 6.9% | 4.6% | -2.7
CC(=O)N(CC#CCN(C(C)=O)c1ccccc1)c1ccccc1 | . | . | -5.8% | 2.0
Cc1cc(C(=O)O)c(=O)[nH]c1C | 8.6%[46.1 µM] | -2.0% | 25.1µM* | -1.7
Cc1ccccc1NC(=O)COC(=O)CCC(=O)c1cccs1 | . | . | . | -0.2
Cc1ccc(S(=O)(=O)N2CCN(c3cnn(C)c(=O)c3Cl)CC2)cc1 | -8.2% | 20µM* | . | 1.5
CCOC(=O)C1CCCN(S(=O)(=O)c2ccc(Cl)nc2)C1 (stereo not drawn) | . | . | 22.4µM* | -1.9
Nc1nc2c3ccccc3nc(C3CC3)n2n1 | 8.7%[46.1 µM] | -0.6% | 22.4µM* | -0.4
COc1ccc2oc(C(=O)OCc3nnc(-c4ccccc4)o3)c(C)c2c1 | . | . | 25.1µM* | -3.8
Cc1cccc(NC(=O)C2C(c3ccccc3)C2(Cl)Cl)c1C (stereo not drawn) | -25.8%[46.1 µM] | 6.6% | -21.8% | -1.1
